Screening results deposited in PubChem BioAssay by several laboratories.
Shown are actives, neighbours in structure and some others; about 4.3% of the full set was active somewhere.
NR3A LBD binder: binders of NR3A ligand-binding domain, primary screen, biophysical, differential scanning fluorimetry, uHTS; Glutamate receptor ionotropic, NMDA 3A (GRIN3A) ligand-binding domain; 340,000 compounds, 2.5% hits; Tm shift relative to glycine control, % at 25 µM; NR3A LBD differential scanning fluorimetry, Tm shift; 0% = protein alone, 100% = glycine-bound protein;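 active = melting temperature shift of at least 10% of the positive control shift, at one fixed dose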
NALP1 inh: NALP1 inflammasome inhibitors in reconstituted yeast, colorimetric, S. cerevisiae, triplicate retest. S. cerevisiae NALP1/ASC/caspase-1 growth, X-gal OD620, 72 h. inhibition, % at 10 µM. 280,000 compounds, 0.61% hits. AID 2071, 2009; in the data active = inhibition mostly above about 24%, no sharp cut-off; inactive = mostly below about 32%
dFosB activator: activators of delta FosB homodimer, primary screen, biochemical, fluorescence polarization, TAMRA-CDK5 oligo, single point. Protein FosB (Mus musculus), P13346. purified delta FosB; percent of positive-control signal above neutral wells. activation, % at 25 µM. 340,000 compounds, 0.99% hits;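 active = mean activation above about 17%, with every replicate also reaching it, limit read from the data, passing the limit was not always enough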
Target sequence (P13346 whole entry, looked up): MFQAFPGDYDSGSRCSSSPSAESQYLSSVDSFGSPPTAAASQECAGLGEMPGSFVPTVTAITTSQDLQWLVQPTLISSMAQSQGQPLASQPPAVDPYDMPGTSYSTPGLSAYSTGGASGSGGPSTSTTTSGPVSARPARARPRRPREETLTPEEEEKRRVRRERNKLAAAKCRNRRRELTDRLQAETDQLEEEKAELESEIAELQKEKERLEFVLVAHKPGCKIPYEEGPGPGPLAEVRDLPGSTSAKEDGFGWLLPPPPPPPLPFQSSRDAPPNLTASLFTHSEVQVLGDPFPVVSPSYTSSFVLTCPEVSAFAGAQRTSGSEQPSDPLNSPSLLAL
UBC13 polyUb: UBC13 polyubiquitin chain formation inhibitors, primary screen, biochemical, TR-FRET, uHTS; Ubiquitin-conjugating enzyme E2 N (Homo sapiens), P61088; inhibition, % at 20 µM; 330,000 compounds, 0.47% hits; AID 485273, 2010; in the data active = inhibition above about 45%, passing the limit was not always enough
Target sequence (P61088 whole entry, looked up): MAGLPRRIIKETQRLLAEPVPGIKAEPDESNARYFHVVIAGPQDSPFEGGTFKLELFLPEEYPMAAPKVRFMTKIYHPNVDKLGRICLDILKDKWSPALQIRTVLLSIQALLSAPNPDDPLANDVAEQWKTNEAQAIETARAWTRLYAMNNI
CR mimetic SO: reduction of superoxide in aged yeast, primary screen, HTS. superoxide response (% of plate mean), % at 10 µM. 330,000 compounds, 0.18% hits. S. cerevisiae aged cells, superoxide DHE fluorescence; hits give low values. AID 2690, 2010;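 active = superoxide response under a set limit, about three screen SD below normal, cut at about 65% in these data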;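 also: yeast aged for seven days with compound at 30 °C before DHE staining; 100% = average MFI of all compound-treated wells on the plate with controls excluded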
Starred values were filed as active, the others as inactive; ? = inconclusive; nt = no result given.

SMILES	NR3A LBD binder	NALP1 inh	dFosB activator	UBC13 polyUb	CR mimetic SO
Cc1cccc(C)c1NC(=S)NCCSc1ccc(Cl)cc1	-5	9	0	3	88
CCc1ccc2nc(N(CCN(C)C)C(=O)/C=C/c3cccs3)sc2c1	-16	27	3	26	106
CCOC(=O)C1CCCN(C(=O)Nc2c(-c3ccccc3)noc2C)C1 (stereo not given)	1	36*	2	4	112
COc1ccc(S(=O)(=O)Nc2ccccc2C(=O)Nc2nc(-c3ccc(F)cc3)cs2)cc1OC	26*	27	-4	-3	100
CC1CCN(CC(=O)Nc2ccc(S(=O)(=O)N3CCC(C)CC3)cc2)CC1	-3	24	-11	4	93
CCCn1c(=O)c(C(=O)Nc2ncccc2C)c(O)c2ccccc21	-2	33*	-14	17	94
Clc1cc(/C=N\NC2=NCCN2)cc(Cl)n1	1	nt	nt	-4	102
COc1ccc(C(=O)Nc2ccc3ccccc3c2)cc1OC	8	5	-11	6	107
O=C(O)c1cccc(NC(=S)NC(=O)c2ccc3ccccc3c2)c1	2	6	-7	-11	120
CCOC(=O)c1c(-c2ccc(C)cc2)csc1NC(=O)/C(C#N)=C/c1ccc(O)c(OC)c1	20*	14	-3	nt	nt
O=C1[C@H](Cc2ccccc2)NCC=CC[C@H](c2ccc(Cl)cc2)N1Cc1ccccc1	1	nt	-3	nt	nt
CCOCCCNC(=O)C(NC(=O)c1ccc(NC(C)=O)cc1)c1ccccc1 (stereo not given)	-2	31	6	-8	61*
COc1ccc(C)cc1Nc1nc(N)c2cc(OC)c(OC)cc2n1	0	11	48*	17	92
Cc1ccc(N(CC(=O)Nc2ccccc2C(=O)N2CCOCC2)S(C)(=O)=O)cc1	13*	3	-1	-7	103
O=C(NC1(Cc2ccccc2)CCN(Cc2ccc(-c3ccccc3)cc2)C1=O)c1ccccc1 (stereo not given)	-3	nt	9	-32	95
CC(CC(=O)Nc1ccc(S(=O)(=O)Nc2ncccn2)cc1)c1ccccc1 (stereo not given)	0	5	4	0	97
NC1=NC(=O)/C(=C/c2ccccc2OS(=O)(=O)c2ccc3ccccc3c2)S1	18*	25	5	nt	111
Cc1cccc(NC(=S)/N=C(\N)Nc2nc(C)c3cc(C)ccc3n2)c1	20*	28	10	-20	108
Cc1cccc2c(CCNC(=O)c3ccc([N+](=O)[O-])cc3)c[nH]c12	18*	21	-1	-4	118
COc1ccc(CCNC2CC(=O)N(C3CCCCC3)C2=O)cc1OC (stereo not given)	-4	-15	-6	2	101
O=C(CN1C(=O)NC2(CCCC2)C1=O)Nc1nc2c(F)cc(F)cc2s1	0	nt	-13	-4	107
CC(C)c1onc(C(=O)N(C)Cc2ccccc2)c1[N+](=O)[O-]	-7	53*	0	11	103
C/C(=C\c1cc2ccccc2o1)C1Nc2cccc3cccc(c23)N1	3	nt	3	-56	117
Cc1ccc(NS(=O)(=O)c2ccc(N3CCN(c4ccc(O)cc4)CC3)c([N+](=O)[O-])c2)c(C)c1	17*	30	-5	-13	98
Nc1cc(Cl)nc(N/N=C/c2c(O)ccc3ccccc23)n1	28*	29	?	30	117
SMILES	NR3A LBD binder	NALP1 inh	dFosB activator	UBC13 polyUb	CR mimetic SO
CCOC(=O)CSc1ncc(-c2ccccc2)cn1	-2	-2	-10	-2	105
O=C(Nc1ccc(C(F)(F)F)cc1)C1(c2ccccc2)CC1	-2	13	-5	-4	89
O=C(CC1SC(=Nc2ccccc2)N(Cc2ccccn2)C1=O)Nc1ccc(Br)cc1 (stereo not given)	12*	11	-6	3	96
Cc1ccc(C#N)c(SCc2ccccc2F)n1	-3	14	nt	5	98
Cc1ccc(NC(=S)NC(=O)c2ccc(F)cc2)cc1S(=O)(=O)Nc1cccc(Cl)c1	13*	28	10	-21	103
O=C(OCc1ccc(Cl)cc1Cl)c1cccnc1Cl	12*	1	0	22	110
COc1ccc(/C=N/NC(=S)Nc2ccccc2)cc1COc1ccc(F)cc1	-3	-5	2	-3	97
O=C(Nc1ccc(F)cc1)Nc1ccccc1F	3	7	-1	-13	108
CNc1cc(N2CCCC2)ccc1[N+](=O)[O-]	0	-2	-8	-58	98
CC(Oc1ccccc1F)c1nnc(SCC(=O)NCc2ccc3c(c2)OCO3)o1 (stereo not given)	0	nt	-5	2	92
CCOc1ccc(C(=O)NC(=S)Nc2ccc(NC(=O)CC)cc2)cc1[N+](=O)[O-]	8	0	-2	-18	99
COc1ccc(OC)c(/C=C/C(=O)c2ccc(Cl)cc2)c1	0	20	-7	4	92
O=C(O)CCN1C(=O)/C(=C\c2cccc(OCc3ccccc3)c2)SC1=S	11*	5	-12	-5	103
O=C(CCC(=O)Nc1ccc(F)cc1)N/N=C/c1ccc(O)cc1O	-11	-7	4	17	109
O=c1cc(-c2ccccc2)nc(SCc2ccccc2F)[nH]1	-1	-14	16	-8	98
COc1ccc(OCc2cc(C(=O)N(Cc3nccn3C)C(C)C)no2)c2ccccc12	0	9	-8	2	111
CCN(CC)S(=O)(=O)c1ccc(N2CCCC2)c(NS(=O)(=O)c2ccc(F)cc2)c1	-1	1	-6	9	114
COc1cc2c(cc1OC)C1=NC(=O)CN1C(SCc1ccccc1C)=N2	26*	12	-16	4	90
CCOc1ncccc1C(=O)Nc1cc(S(=O)(=O)N2CCCCC2)ccc1C	-2	nt	-18	-4	128
Cc1cc(N2C(=O)C=CC2=O)c([N+](=O)[O-])cc1C	4	64*	-9	-10	117
C[C@@H]([C@H](O)c1ccccc1)N(C)C(=S)Nc1ccccc1	2	6	0	7	99
CC(=O)c1cccc(NC(=S)NC(=O)c2ccccc2Cl)c1	-3	35	-10	5	96
COc1ccc(CCC(=O)OCC(=O)NC(=O)c2ccc(Cl)cc2)cc1	-1	nt	-10	-40	85
CN(CC(=O)Nc1ccccc1Br)C(=O)c1cccnc1Nc1cccc(C(F)(F)F)c1	15*	-3	-17	15	109
CCCCc1ccc(NC(=O)C(=O)NCCN2CCN(Cc3ccc([N+](=O)[O-])cc3)CC2)cc1	1	-15	-4	-1	99
CCCCC(=O)NC(=S)Nc1ccc(NC(=O)C(C)C)c(OC)c1	-5	19	-21	-6	90
